Laboratory results published in paper PMC4336329 (PLoS ONE, 2015).
About 14,000 (4.5%) of roughly 310,000 compounds showed an effect of 50% or more. The effect is printed as a negative number. For the sample, strong results were picked, then their nearest neighbours and some compounds at random.

molecular target: human ether-à-go-go-related gene (hERG) potassium channel (human, UniProt Q12809); assay: primary screen, population patch clamp on CHO cells stably expressing hERG; higher = less effect of the substance
Sequence (Q12809 whole entry, looked up): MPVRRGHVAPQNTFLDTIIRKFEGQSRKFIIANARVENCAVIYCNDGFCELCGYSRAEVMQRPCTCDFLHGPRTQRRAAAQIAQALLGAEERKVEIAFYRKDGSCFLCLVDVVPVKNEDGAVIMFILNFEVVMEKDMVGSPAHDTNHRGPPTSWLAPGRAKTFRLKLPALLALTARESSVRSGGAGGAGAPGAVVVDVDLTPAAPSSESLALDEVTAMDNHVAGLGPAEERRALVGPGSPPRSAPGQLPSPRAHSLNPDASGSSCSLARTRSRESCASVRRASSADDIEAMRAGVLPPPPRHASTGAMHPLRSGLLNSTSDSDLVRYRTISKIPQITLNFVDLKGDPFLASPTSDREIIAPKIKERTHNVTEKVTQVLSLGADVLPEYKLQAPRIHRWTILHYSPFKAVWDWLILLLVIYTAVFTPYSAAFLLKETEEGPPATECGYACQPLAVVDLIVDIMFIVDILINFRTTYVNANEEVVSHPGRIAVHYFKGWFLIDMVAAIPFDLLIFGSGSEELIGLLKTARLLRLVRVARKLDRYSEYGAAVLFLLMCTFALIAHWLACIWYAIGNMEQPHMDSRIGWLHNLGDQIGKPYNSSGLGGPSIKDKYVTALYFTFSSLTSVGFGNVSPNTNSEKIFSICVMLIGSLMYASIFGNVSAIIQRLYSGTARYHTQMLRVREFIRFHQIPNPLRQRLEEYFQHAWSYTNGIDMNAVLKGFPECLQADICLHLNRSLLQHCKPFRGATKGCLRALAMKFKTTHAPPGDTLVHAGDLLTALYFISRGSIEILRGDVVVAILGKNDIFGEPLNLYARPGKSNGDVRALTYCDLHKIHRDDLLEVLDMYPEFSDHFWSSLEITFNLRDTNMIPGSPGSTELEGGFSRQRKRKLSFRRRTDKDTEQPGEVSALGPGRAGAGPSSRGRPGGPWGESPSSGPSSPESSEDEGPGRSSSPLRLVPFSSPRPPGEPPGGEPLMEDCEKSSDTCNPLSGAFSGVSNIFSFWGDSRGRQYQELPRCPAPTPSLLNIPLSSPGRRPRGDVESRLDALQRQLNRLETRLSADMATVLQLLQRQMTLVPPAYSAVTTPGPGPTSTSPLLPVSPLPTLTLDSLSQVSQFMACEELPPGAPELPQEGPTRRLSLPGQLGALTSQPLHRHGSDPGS
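Note: peak tail current of the secondary pulse compared with the same well before compound.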

Row | Structure (SMILES) | hERG current change (%, negative = inhibition) at 10uM
1 | COc1cc(Cl)c(C)cc1NC(=O)c1ccc2c(c1)OCO2 | 19%
2 | COc1ccc(-c2noc(CCC(=O)NCC3CCN(Cc4cccc(C)c4)CC3)n2)cc1 | -60.3%
3 | c1ccc2c(c1)ncn2-c1ncnc2sc3c(c12)CCCC3 | -27.2%
4 | CC1CCCCN1CCCNC(=O)C1CCN(c2nc3ccccc3o2)CC1 (stereo not shown) | -1.61%
5 | O=C(N/N=C/c1c(O)ccc2ccccc12)Nc1ccccc1 | 16.3%
6 | CCOc1ccccc1OCC(=O)Nc1cc(S(=O)(=O)N2CCCCC2)ccc1N1CCN(CC)CC1 | -71.5%
7 | Cc1ccc(C(=O)N2CCCC2)cc1S(=O)(=O)N1CCOCC1 | 1.43%
8 | Cc1ccc(NC(=O)Nc2ccccc2)c(Br)c1 | -1.55%
9 | COc1ccc(CCN2CC(C(=O)NCCc3ccc(F)cc3)CCC2=O)cc1 (stereo not shown) | -22%
10 | O=C(NCCc1csc(-c2cccnc2)n1)c1cccc(Cl)c1 | -17.7%
11 | O=C(COC(=O)CNC(=O)c1ccc(Cl)cc1)Nc1ncc(C(F)(F)F)cc1Cl | -31.8%
12 | CC(C)CCNCC(O)CON=C1c2ccccc2-c2ccccc21 (stereo not shown) | -32.2%
13 | Cc1ccc(NC(=O)CN(C)C(=O)c2nn(C)c(=O)c3ccccc23)cc1 | -35.7%
14 | CCN(CC)CCNc1nc(-c2ccccc2)c2c(c1C#N)CC(C)(C)OC2 | -66.4%
15 | COc1ccc(C(C(=O)NC2CCCC2)N(C(=O)c2ccoc2C)c2ccc(C)c(C)c2)cc1 (stereo not shown) | 15.1%
16 | Cc1ccc(CN2CCN(Cc3ccccc3-c3ccco3)CC2CCO)o1 (stereo not shown) | -22.3%
17 | COc1cccc(NC(=O)c2c(F)cccc2F)c1 | -6.78%
18 | CCN(CC)C(=O)CSC1=Nc2ccccc2C2=NC(c3ccccc3)C(=O)N12 (stereo not shown) | -46.4%
19 | O=C(Nc1nnc(-c2cccs2)o1)C1CC1 | 3.93%
20 | CCN(CC)CCNC(=O)CCc1c(C)nc2c(c(C)nn2-c2ccc(C)cc2)c1C | -55.4%
21 | COC(=O)c1c(C)oc(C)c1S(=O)(=O)N1CCCCC1 | 9.1%
22 | C[N+]1(C)C2CCC1CC(OC(=O)c1ccco1)C2.[Br-] (stereo not shown) | 7.81%

Row | Structure (SMILES) | hERG current change (%, negative = inhibition) at 10uM
23 | COc1ccc(S(=O)(=O)N2CCN(c3ccc4nnc(-c5ccccc5)n4n3)CC2)cc1 | -66.4%
24 | Cc1ccc(-c2csc(NC(=O)c3ccc(Br)cc3)c2C(=O)O)cc1 | 46.9%
25 | CC(C)N1CCC(N2CCN(CC#Cc3ccccc3)CC2CCO)CC1 (stereo not shown) | 0.615%
26 | COc1ccc(C(=O)OCn2nnc3ccccc3c2=O)cc1 | -10.4%
27 | Cc1ccc(C(CNC(=O)Nc2ccc(Cl)cc2)N2CCN(C)CC2)cc1 (stereo not shown) | -76.8%
28 | CCSc1nnc(-c2cccc(S(=O)(=O)N(CC)CC)c2)n1Cc1ccccc1 | -62.6%
29 | COc1ccc(-c2cc(C(F)(F)F)n3nc(C(=O)NCCCn4ccnc4)cc3n2)cc1 | -41%
30 | COc1ccc(C(C)=O)cc1COC(=O)c1cc(C)nc2ccccc12 | 13.6%
31 | CCCc1cc(=O)n2[nH]c(-c3ccc(C)cc3)cc2n1 | -0.208%
32 | N#CCCN1CCN(C(=S)c2ccc(-c3cccc(Cl)c3)o2)CC1 | -59.9%
33 | Cc1c(NC(=O)c2ccco2)cccc1-c1nc2cccnc2s1 | -45.8%
34 | Cc1cnc(NC(=O)C2(c3ccccc3)CC2)s1 | 7.07%
35 | CC(C)(C)OC(=O)N1CCOCCOCCN(C(=O)OC(C)(C)C)CCOCCOCC1 | 7%
36 | O=C1/C(=N\S(=O)(=O)c2cccs2)C([n+]2ccccc2)=C([O-])c2ccccc21 | 33.6%
37 | CCN1CCCC1CNC(=O)Cn1cccc1C(=O)c1ccccc1 (stereo not shown) | -3.53%
38 | C/C(=N\NC(=O)c1c(Br)c(C)nn1C)c1cccc(NC(=O)c2ccccc2C)c1 | -4.71%
39 | Oc1ccccc1N1CCN(c2ncccn2)CC1 | 10.4%
40 | Cc1ccc(NC(=O)NCC2CCN(Cc3cccc(Cl)c3)CC2)cc1Cl | -19.7%
41 | CCCNC(=O)C1CCN(c2nc(C)cc(C)n2)CC1 | 0.749%
42 | COc1cc(CNCc2ccncc2)cc(Br)c1OCc1ccccc1F.Cl | -43.3%
43 | CCc1cccc(NC(=O)COC(=O)c2cc([N+](=O)[O-])ccc2N2CCOCC2)c1 | -7.99%
44 | COc1cc(NS(C)(=O)=O)ccc1Nc1c2ccccc2nc2ccccc12.Cl | -67.7%

Row | Structure (SMILES) | hERG current change (%, negative = inhibition) at 10uM
45 | CCc1nc2c(sc3nc4c(cc32)COC(C)(C)C4)c(=O)n1CCN(CC)CC | -38.1%
46 | C=C1C(=O)O[C@H]2C1CC[C@@](C)(O)C13C=CC(C)(C21)C1(C3)C(=O)O[C@@H]2C3C(C)=CCC3[C@](C)(O)C[C@H](OC(C)=O)C21 (stereo partly shown) | 2.81%
47 | COc1ccc(-c2nnc(SCc3nnc(-c4ccccc4)o3)n2-c2ccccc2)cc1 | -9.78%
48 | CCn1c(=N)n(CC(O)c2ccco2)c2ccccc21.Cl (stereo not shown) | -30.7%
49 | CCc1ccc(NC(=O)CSc2nnnn2-c2cccnc2)cc1 | -15.4%
50 | Cc1cccc2cc(CN(CCN(C)C)C(=S)Nc3ccccc3)c(=O)[nH]c12 | -24%
51 | CCn1nc(C(=O)NNC(=O)CCOc2cc(C)ccc2C)c2ccccc2c1=O | -77.6%
52 | CC(=O)c1ccc(Nc2c3c(nc4ccccc24)CCCC3)cc1 | -53.3%
53 | C=CCn1c(SCCC#N)nnc1-c1ccncc1 | -4.28%
54 | COc1ccc(/C=C/C(=O)Nc2ccc(NC(C)=O)cc2)cc1S(=O)(=O)N1CCOCC1 | 1.65%
55 | COCCCNC(=O)c1ccc2nc3ccccc3c(=O)n2c1 | 14.7%
56 | Cc1ccc(COc2coc(CN3CCN(C(=O)c4ccco4)CC3)cc2=O)cc1 | -48.4%
57 | Cc1ccc(C)c(NC(=S)N(Cc2cccc(Br)c2)CC2CCC(C(=O)O)CC2)c1 (stereo not shown) | 2.11%
58 | Cc1ccc(SCC(=O)OCC(=O)NC2CCCCCCC2)cc1 | -4.33%
59 | CC(C)OCCCN(CC(O)c1ccccc1)CC(O)c1ccccc1.O=C(O)C(=O)O (stereo not shown) | -10.1%
60 | CCOC(=O)c1ccc(Nc2cc(C)nc3ncnn23)cc1 | -15.1%
61 | CCN(CC(=O)NCc1cccs1)C(=O)c1ccc(-c2ccccc2F)o1 | -71.6%
62 | COc1ccc(Cl)cc1NC(=O)CSc1nnc(COc2ccccc2)n1C | -57.3%
63 | Cc1cc(C(=O)C(=O)N(C)C)c(C)n1-c1ccc(Cl)c(Cl)c1 | -28.9%
64 | COC(=O)c1ccc(CN2CCCC(C(=O)Nc3cccc(-n4cccn4)c3)C2)cc1 (stereo not shown) | -27.4%
65 | COCCNC(C(=O)Nc1ccc(C)cc1[N+](=O)[O-])c1ccccc1 (stereo not shown) | -6.29%
66 | CC1Oc2ccccc2N(CC(=O)N(Cc2ccccc2)Cc2ccccn2)C1=O (stereo not shown) | 0.288%

Row | Structure (SMILES) | hERG current change (%, negative = inhibition) at 10uM
67 | CN(C)CCNC(=O)c1csc(Nc2cccc3ccccc23)n1 | -55.4%
68 | CC(=O)c1cccc(NC(=O)N2CCC(C(=O)c3ccc(F)cc3)CC2)c1 | -28.1%
69 | Cc1cc(Nc2cccc(C(F)(F)F)c2)n2nc(C)nc2n1 | -51.8%
70 | O=C(CNC(=O)C(c1ccccc1)c1ccccc1)N/N=C/c1ccc(O)cc1O | -4.68%
71 | CCOC(=O)c1c(CN2CCOCC2)n(C)c2cc(Br)c(O)c(CN(C)C)c12 | -27.4%
72 | COC(=O)c1ccc(-c2cc(C(=O)O)c3cc4c(cc3n2)OCCO4)cc1 | -0.776%
73 | Cc1ccc(NC(=S)N(CCCN2CCCC(C)C2)Cc2ccco2)cc1C (stereo not shown) | -76.2%
74 | CCc1ccc2nc(N(CCCN(C)C)C(=O)c3ccc(S(=O)(=O)N4CCc5ccccc5C4)cc3)sc2c1.Cl | -7.91%
75 | O=C(COc1ccccc1-c1ccccc1)N/N=C/c1ccncc1 | -26.2%
76 | Cc1ccc(CSC2=Nc3ccccc3C3=NC(CC(=O)NCc4ccco4)C(=O)N23)cc1 (stereo not shown) | -51.8%
77 | CCN(CC)S(=O)(=O)c1cccc(-c2nnc(SCC(=O)NC)n2CCc2ccccc2)c1 | -27.3%
78 | CC(=O)NN1C(=O)/C(=C\c2ccc(Cl)cc2)SC1=S | 0.662%
79 | C#CCOCCOCCOCCNc1nc(N2CCN(C(=O)[C@H]([C@@H](C)CC)n3cc([C@@H](N)CC(C)C)nn3)CC2)nc(N2CCN(C(=O)[C@H](CCCCN)n3cc([C@@H](N)CC(C)C)nn3)CC2)n1.Cl | -10.1%
80 | CC1=Nc2cc(C(=O)N3CCCC3)ccc2Sc2c(C)ccc(C)c21 | -19.5%
81 | COc1ccc(C(c2nnnn2C(C)(C)C)N2CCN(C(=O)c3ccco3)CC2)cc1 (stereo not shown) | -37.4%
82 | Cc1cc(C(=O)NNC(=O)c2sccc2C)c(C)o1 | 7.27%
83 | CCc1noc(C)c1C(=O)OCC(=O)NCc1ccccc1 | 2.29%
84 | O=C(OCC(=O)N1CCCCCC1)c1ccc([N+](=O)[O-])cc1Cl | 8.47%
85 | CN(CC(=O)Nc1cccc(F)c1)C(=O)c1ccncc1 | 4.28%
